Test results from ChEMBL document CHEMBL1857833, “Screening and optimization of specific chemical series against human African Trypanosomiasis (HAT)”.
Screen size: about 4,400 compounds; about 390 (8.9%) showed an effect of 50% or more. The list comes from a sample in which strong results are over-represented; it also holds similar structures and randomly drawn compounds.

Each molecule was assayed on Trypanosoma brucei (assay: DNDI: Inhibition of Human African Trypanosomiasis, SBRI 427, in vitro at 2 ug.mL-1).
Assay type: functional

Going from CCOc1ccccc1-c1nc(CN(CCC#N)CC2CCCO2)co1 (configuration not stated) to CCOc1ccccc1-c1nc(CN(CC)CCN(CC)CC)co1, the “% inhibition” value rises from -20% to -5%.

Compared with O/N=C(\NC1CCc2ccccc21)c1ccnc(Oc2cccc3cnccc23)c1 (configuration not stated), O/N=C(\NCCN1CCOCC1)c1ccc(Oc2cccc3cccnc23)nc1 is lower in “% inhibition” value: 18% for the first, 9% for the second.

First: C=CCN1CCN(/C(=N\O)c2cccnc2Oc2ccc(Cl)cc2)CC1
Second: C=CCN1CCN(/C(=N\O)c2ccnc(Oc3ccc(C)c4c3CCC4)c2)CC1
The “% inhibition” value of the first is lower: 7% for the first, 22% for the second.

Compared with Cc1ccccc1-c1nc(CNCCC2=CCCCC2)co1, Brc1ccccc1-c1nc(CNCCC2=CCCCC2)co1 is lower in “% inhibition” value: 10% for the first, -2% for the second.

First: CCOc1ccccc1-c1nc(CNCCC2=CCCCC2)co1
Second: CCC(CC)NCc1coc(-c2ccccc2Cl)n1
The “% inhibition” value of the first is higher: 53% for the first, -8% for the second.

First: COc1ccc(OC)c(NCc2coc(-c3ccco3)n2)c1
Second: Cc1cccc(-c2nc(CNCc3ccc(C(C)(C)C)cc3)co2)c1
The “% inhibition” value of the first is higher: -5% for the first, -9% for the second.

Going from CCOc1ccc(Oc2nc(C)ccc2/C(=N/O)NCc2ccco2)cc1 to CCC(CC)N/C(=N\O)c1ccc(C)nc1Oc1ccc(F)cc1, the “% inhibition” value rises from 6% to 24%.

Compared with Cc1ccc([C@@H](C)NCc2coc(-c3ccc(Cl)cc3Cl)n2)cc1, CCC(CC)N/C(=N\O)c1ccc(C)nc1Oc1ccc(C)cc1 is higher in “% inhibition” value: 14% for the first, 70% for the second.

First: O/N=C(/c1ccnc(Oc2cccc(F)c2)c1)N1CCCCCC1
Second: Cc1cc(Oc2ccc(/C(=N/O)n3ccnc3)cn2)cc(C(C)C)c1
The “% inhibition” value of the first is higher: 3% for the first, 1% for the second.

Compared with CCC(CC)N/C(=N\O)c1ccc(C)nc1Oc1ccc(C)cc1C, CCC(CC)N/C(=N\O)c1ccc(C)nc1Oc1ccc(C)cc1OC is higher in “% inhibition” value: 34% for the first, 100% for the second.

Compared with CCC(CC)N/C(=N\O)c1ccc(C)nc1Oc1cc(C)cc(C(C)C)c1, CCC(CC)N/C(=N\O)c1ccc(C)nc1Oc1ccc(SC)cc1 is higher in “% inhibition” value: 15% for the first, 99% for the second.

First: CSc1ccc(Oc2nc(C)ccc2/C(=N/O)NC(C)C)cc1
Second: CSc1ccc(Oc2nc(C)ccc2/C(=N/O)NCC(C)(C)C)cc1
The “% inhibition” value of the first is lower: -8% for the first, -6% for the second.

Compared with COc1cc(C)ccc1Oc1nc(C)ccc1/C(=N/O)NC(C)C, CCC(CC)N/C(=N\O)c1cccnc1Oc1ccccc1OC is higher in “% inhibition” value: 29% for the first, 76% for the second.

Compared with Cc1ccc(/C(N)=N/O)c(Oc2cccc3ccc(C)nc23)n1, COc1ccc(CN/C(=N\O)c2cccnc2Oc2ccccc2SC)cc1 is higher in “% inhibition” value: 13% for the first, 16% for the second.

Compared with Cc1ccccc1-c1nc(CN2CCN(C/C=C/c3ccccc3)CC2)co1, CSc1ccccc1Oc1ncccc1/C(=N/O)NCc1cccs1 is higher in “% inhibition” value: -34% for the first, 28% for the second.

First: COCCN(/C(=N\O)c1cccnc1Oc1ccccc1F)C(C)C
Second: CCC(CC)N/C(=N\O)c1cccnc1Oc1ccccc1F
The “% inhibition” value of the first is lower: 5% for the first, 96% for the second.

Going from Cc1cn(/C(=N\O)c2cccnc2Oc2c(F)cccc2F)cn1 to CCC(CC)N/C(=N\O)c1cccnc1Oc1c(F)cccc1F, the “% inhibition” value rises from -7% to 99%.

Compared with COCC(C)N/C(=N\O)c1cccnc1Oc1ccccc1OC(C)C (configuration not stated), COCC(C)N/C(=N\O)c1cccnc1OCc1ccccc1F (configuration not stated) is lower in “% inhibition” value: -8% for the first, -13% for the second.

In the case of CCC(CC)N/C(=N\O)c1cccnc1Oc1ccccc1SC, the “% inhibition” value was 99%.
